# Test results: the supplement of paper PMC8728848
# The entries come from a sample that favours the strongest signals as a whole.
# Assays:
# Experiment in all cases: glycan array binding signal (z-score within array); higher = stronger binding
# Settings in all cases: glycan notation: IUPAC condensed, linker removed
# GalNAc(b1-3)GlcNAc = target: GalNAc(b1-3)GlcNAc
# Method in brief: (§1)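 Glycan array data were curated from 3228 arrays in the Consortium for Functional Glycomics database and kept only where the protein sequence was available. Glycan names were converted to IUPAC-condensed notation, and columns mapping to the same glycan were averaged. The binding signal is a within-array Z-score, averaged across arrays of the same protein sequence at different concentrations or buffers and across linkers. Negative Z-scores can be read as non-binding.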
# GalNAc6S(b1-4)GlcNAc = target: GalNAc6S(b1-4)GlcNAc
# Method in brief: as §1
# Glc(a1-6)Glc(a1-6)Glc = target: Glc(a1-6)Glc(a1-6)Glc
# Method in brief: as §1
# [1] = target: GlcNAc(a1-4)Gal(b1-4)GalNAc
# Method in brief: as §1
# [2] = target: GlcNAc(a1-4)Gal(b1-4)GlcNAc(b1-3)Gal(b1-4)GlcNAc
# Method in brief: as §1
# [3] = target: GlcNAc(a1-4)Gal(b1-4)GlcNAc(b1-3)Gal(b1-4)[Fuc(a1-3)]GlcNAc(b1-3)Gal(b1-4)[Fuc(a1-3)]GlcNAc
# Method in brief: as §1
# [4] = target: GlcNAc(b1-3)Gal(b1-4)GlcNAc(b1-2)[GlcNAc(b1-3)Gal(b1-4)GlcNAc(b1-6)]Man(a1-6)[GlcNAc(b1-3)Gal(b1-4)GlcNAc(b1-2)Man(a1-3)]Man(b1-4)GlcNAc(b1-4)GlcNAc
# Method in brief: as §1
# [5] = target: GlcNAc(b1-3)Gal(b1-4)GlcNAc(b1-3)Gal(b1-4)GlcNAc(b1-2)Man(a1-3)[GlcNAc(b1-3)Gal(b1-4)GlcNAc(b1-3)Gal(b1-4)GlcNAc(b1-2)Man(a1-6)]Man(b1-4)GlcNAc(b1-4)GlcNAc
# Method in brief: as §1
# [6] = target: GlcNAc(b1-3)Gal(b1-4)GlcNAc(b1-3)Gal(b1-4)GlcNAc(b1-2)[GlcNAc(b1-3)Gal(b1-4)GlcNAc(b1-3)Gal(b1-4)GlcNAc(b1-6)]Man(a1-6)[GlcNAc(b1-3)Gal(b1-4)GlcNAc(b1-3)Gal(b1-4)GlcNAc(b1-2)Man(a1-3)]Man(b1-4)GlcNAc(b1-4)[Fuc(a1-6)]GlcNAc
# Method in brief: as §1
# [7] = target: GlcNAc(b1-3)Gal(b1-4)GlcNAc(b1-3)Gal(b1-4)GlcNAc(b1-3)Gal(b1-4)GlcNAc(b1-2)[GlcNAc(b1-3)Gal(b1-4)GlcNAc(b1-3)Gal(b1-4)GlcNAc(b1-3)Gal(b1-4)GlcNAc(b1-6)]Man(a1-6)[GlcNAc(b1-3)Gal(b1-4)GlcNAc(b1-3)Gal(b1-4)GlcNAc(b1-3)Gal(b1-4)GlcNAc(b1-2)Man(a1-3)]Man(b1-4)GlcNAc(b1-4)[Fuc(a1-6)]GlcNAc
# Method in brief: as §1
# [8] = target: GlcNAc6S(b1-3)Gal(b1-4)GlcNAc
# Method in brief: as §1
# Kdn(a2-3)Gal(b1-3)GalNAc = target: Kdn(a2-3)Gal(b1-3)GalNAc
# Method in brief: as §1
# [9] = target: Man(a1-2)Man(a1-3)[Man(a1-2)Man(a1-6)]Man
# Method in brief: as §1
# Neu5Ac(a2-3)Gal(b1-4)Glc = target: Neu5Ac(a2-3)Gal(b1-4)Glc
# Method in brief: as §1
# [10] = target: Neu5Ac(a2-3)Gal(b1-4)GlcNAc(b1-2)Man(a1-3)[Neu5Ac(a2-3)Gal(b1-4)GlcNAc(b1-2)Man(a1-6)]Man(b1-4)GlcNAc(b1-4)[Fuc(a1-6)]GlcNAc
# Method in brief: as §1
# [11] = target: Neu5Ac(a2-3)Gal(b1-4)GlcNAc(b1-2)[Neu5Ac(a2-3)Gal(b1-4)GlcNAc(b1-4)]Man(a1-3)[GlcNAc(b1-4)][Neu5Ac(a2-3)Gal(b1-4)GlcNAc(b1-2)[Neu5Ac(a2-3)Gal(b1-4)GlcNAc(b1-6)]Man(a1-6)]Man(b1-4)GlcNAc(b1-4)GlcNAc
# Method in brief: as §1
# [12] = target: Neu5Ac(a2-3)Gal(b1-4)GlcNAc(b1-3)Gal(b1-4)GlcNAc(b1-3)Gal(b1-4)GlcNAc(b1-2)Man(a1-3)[Neu5Ac(a2-3)Gal(b1-4)GlcNAc(b1-3)Gal(b1-4)GlcNAc(b1-3)Gal(b1-4)GlcNAc(b1-2)Man(a1-6)]GalNAc
# Method in brief: as §1
# [13] = target: Neu5Ac(a2-3)Gal(b1-4)GlcNAc(b1-6)GalNAc
# Method in brief: as §1
# [14] = target: Neu5Ac(a2-3)Gal(b1-4)GlcNAc6S
# Method in brief: as §1
# [15] = target: Neu5Ac(a2-3)Gal(b1-4)[Fuc(a1-3)]GlcNAc(b1-2)Man
# Method in brief: as §1
# [16] = target: Neu5Ac(a2-6)Gal(b1-4)GlcNAc(b1-3)Gal(b1-4)GlcNAc(b1-2)Man(a1-3)[Neu5Ac(a2-6)Gal(b1-4)GlcNAc(b1-3)Gal(b1-4)GlcNAc(b1-2)Man(a1-6)]GalNAc
# Method in brief: as §1
# [17] = target: Neu5Ac(a2-6)Gal(b1-4)GlcNAc(b1-3)Gal(b1-4)GlcNAc(b1-3)Gal(b1-4)GlcNAc(b1-2)Man(a1-3)[Neu5Ac(a2-6)Gal(b1-4)GlcNAc(b1-3)Gal(b1-4)GlcNAc(b1-3)Gal(b1-4)GlcNAc(b1-2)Man(a1-6)]GalNAc
# Method in brief: as §1
# [18] = target: Neu5Ac(a2-6)Gal(b1-4)GlcNAc(b1-6)[Gal(b1-3)]GalNAc
# Method in brief: as §1
# [19] = target: Neu5Ac(a2-8)Neu5Ac(a2-3)[GalNAc(b1-4)]Gal(b1-4)Glc
# Method in brief: as §1
# [20] = target: Neu5Ac(a2-8)Neu5Ac(a2-8)Neu5Ac(a2-3)Gal(b1-4)Glc
# Method in brief: as §1
# [21] = target: Neu5Gc(a2-8)Neu5Ac(a2-3)Gal(b1-4)GlcNAc
# Method in brief: as §1
binder,measurement,setting,value
TIM1 (protein) ADGIQSVKVGGEAGPSVTLPCHYSGAVTSMCWNRGSCSLFTCQNGIVWTNGTHVTYRKDTRYKLLGDLSRRDVSLTIENTAVSDSGVYCCRVEHRGWFNDMKITVSLEIVPPHHHHHH,glycan array binding signal (z-score),GalNAc(b1-3)GlcNAc,-0.188
same,glycan array binding signal (z-score),GalNAc6S(b1-4)GlcNAc,-0.269
same,glycan array binding signal (z-score),Glc(a1-6)Glc(a1-6)Glc,-0.212
same,glycan array binding signal (z-score),[1],0.413
same,glycan array binding signal (z-score),[2],-0.125
same,glycan array binding signal (z-score),[3],2.32
same,glycan array binding signal (z-score),[4],1.97
same,glycan array binding signal (z-score),[5],5.59
same,glycan array binding signal (z-score),[6],1.97
same,glycan array binding signal (z-score),[7],1.02
same,glycan array binding signal (z-score),[8],-0.142
same,glycan array binding signal (z-score),Kdn(a2-3)Gal(b1-3)GalNAc,0.111
same,glycan array binding signal (z-score),[9],-0.292
same,glycan array binding signal (z-score),Neu5Ac(a2-3)Gal(b1-4)Glc,0.916
same,glycan array binding signal (z-score),[10],-0.132
same,glycan array binding signal (z-score),[11],-0.288
same,glycan array binding signal (z-score),[12],4.84
same,glycan array binding signal (z-score),[13],-0.189
same,glycan array binding signal (z-score),[14],-0.181
same,glycan array binding signal (z-score),[15],-0.204
same,glycan array binding signal (z-score),[16],1.3
same,glycan array binding signal (z-score),[17],5.74
same,glycan array binding signal (z-score),[18],-0.075
same,glycan array binding signal (z-score),[19],-0.183
same,glycan array binding signal (z-score),[20],-0.195
same,glycan array binding signal (z-score),[21],-0.137
